The text below walks through data of PMC4336329 (PLoS ONE, 2015).

Structures are written as SMILES. In all, about 310,000 compounds went through this assay and about 14,000 (4.5%) showed an effect of 50% or more. The effect is printed as a negative number. For the sample, strong results were picked, then their nearest neighbours and some compounds at random.
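Note: peak tail current of the secondary pulse compared with the same well before compound.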

This test deals with human ether-à-go-go-related gene (hERG) potassium channel (human, UniProt Q12809). The experiment in a line: primary screen, population patch clamp on CHO cells stably expressing hERG; higher = less effect of the substance.
Chain of human ether-à-go-go-related gene (hERG) potassium channel (Q12809 whole entry, looked up): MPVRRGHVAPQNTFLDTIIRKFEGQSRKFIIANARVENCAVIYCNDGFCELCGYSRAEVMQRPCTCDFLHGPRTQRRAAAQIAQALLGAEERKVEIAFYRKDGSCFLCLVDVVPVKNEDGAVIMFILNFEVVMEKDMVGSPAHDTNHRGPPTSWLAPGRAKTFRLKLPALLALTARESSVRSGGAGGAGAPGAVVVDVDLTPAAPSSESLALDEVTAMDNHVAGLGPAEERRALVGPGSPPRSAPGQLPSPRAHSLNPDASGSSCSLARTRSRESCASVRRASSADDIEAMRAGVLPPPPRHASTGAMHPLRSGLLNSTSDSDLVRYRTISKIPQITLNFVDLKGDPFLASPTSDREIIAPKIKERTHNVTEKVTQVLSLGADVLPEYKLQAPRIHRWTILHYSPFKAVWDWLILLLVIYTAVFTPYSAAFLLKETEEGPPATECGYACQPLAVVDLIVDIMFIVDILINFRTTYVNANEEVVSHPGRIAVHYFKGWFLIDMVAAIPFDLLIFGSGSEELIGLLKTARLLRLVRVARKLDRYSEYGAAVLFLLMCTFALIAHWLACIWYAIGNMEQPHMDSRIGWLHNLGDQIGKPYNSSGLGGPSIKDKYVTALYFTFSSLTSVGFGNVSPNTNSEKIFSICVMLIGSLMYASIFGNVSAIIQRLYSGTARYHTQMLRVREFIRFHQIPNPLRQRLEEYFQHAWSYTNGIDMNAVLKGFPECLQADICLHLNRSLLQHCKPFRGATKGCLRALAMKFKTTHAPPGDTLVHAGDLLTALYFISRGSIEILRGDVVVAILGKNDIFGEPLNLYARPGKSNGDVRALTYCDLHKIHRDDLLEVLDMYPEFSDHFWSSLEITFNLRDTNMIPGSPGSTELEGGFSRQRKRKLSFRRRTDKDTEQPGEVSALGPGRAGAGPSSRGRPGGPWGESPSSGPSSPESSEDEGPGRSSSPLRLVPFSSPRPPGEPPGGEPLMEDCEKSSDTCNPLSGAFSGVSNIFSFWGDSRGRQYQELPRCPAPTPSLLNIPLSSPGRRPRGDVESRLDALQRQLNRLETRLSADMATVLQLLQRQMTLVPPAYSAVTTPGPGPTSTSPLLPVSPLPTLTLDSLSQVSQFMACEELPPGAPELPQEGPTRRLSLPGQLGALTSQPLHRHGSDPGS
On to `CCN1CCN(C(CNS(=O)(=O)c2ccc(F)cc2)c2cccnc2)CC1` (centres unmarked), for which the “hERG current change (%, negative = inhibition) at 10uM” value is -20.5%.

Take `COC(=O)c1ccsc1NC(=O)CS(=O)(=O)c1ccccc1`: the “hERG current change (%, negative = inhibition) at 10uM” value is -10.1%.

`COc1ccc(CNC(=O)CSc2nc3c(oc4ccccc43)c(=O)n2CC2CCCO2)cc1` (centres unmarked): the “hERG current change (%, negative = inhibition) at 10uM” value was -60.6%.

In the case of `COc1ccc(-c2cnnc(N/N=C/c3ccc(OC)c(OC)c3)n2)cc1`, the “hERG current change (%, negative = inhibition) at 10uM” value is -35.7%.

For the molecule `CC1=C(c2ccc(F)cc2)[N+](=O)C(C)(C)N1[O-]`, the “hERG current change (%, negative = inhibition) at 10uM” value is on record as 17.7%.

Regarding `Cn1ccnc1SCC(=O)c1cccc(C(F)(F)F)c1`, the “hERG current change (%, negative = inhibition) at 10uM” value was determined as -27.8%.

With `C=CCc1cc(Cl)ccc1OCCN1CC(C)OC(C)C1.O=C(O)C(=O)O` (centres unmarked), the “hERG current change (%, negative = inhibition) at 10uM” value was -53.1%.

For the molecule `CCn1cc(CN2CCC(n3nccc3NC(=O)c3ccccc3OC)CC2)cn1`, the “hERG current change (%, negative = inhibition) at 10uM” value is on record as -71.4%.

`COc1ccc(-c2oc3ccc(-c4cc(OC)c(OC)c(OC)c4)cc3c2-c2ccc(OC)cc2)cc1`: the “hERG current change (%, negative = inhibition) at 10uM” value was 13.6%.

Consider `O=C(CN1C(=O)/C(=C/c2ccc(C(F)(F)F)cc2)Sc2ccccc21)NCCCN1CCOCC1`, for which the “hERG current change (%, negative = inhibition) at 10uM” value is reported as -65.6%.

On to `CC1(c2ccccc2)NC(=O)N(CC(=O)NNC(=O)c2ccccc2)C1=O` (centres unmarked), for which the “hERG current change (%, negative = inhibition) at 10uM” value is given as 21.3%.

Turning to `CC(C)(Oc1ccc(Cl)cc1)C(=O)NC1CCCCC1`, the “hERG current change (%, negative = inhibition) at 10uM” value amounted to 0.43%.

Consider `Cl.O=C(/C=C/c1cn(-c2ccccc2)nc1-c1ccc2c(c1)OCCO2)NCCCN1CCOCC1`, for which the “hERG current change (%, negative = inhibition) at 10uM” value is listed as -5.65%.

For the molecule `CCn1c(=O)c(C(=O)CN2CCN(S(=O)(=O)c3ccccc3)CC2)c(N)n(Cc2ccccc2)c1=O`, the “hERG current change (%, negative = inhibition) at 10uM” value is on record as -14.6%.

As for `CCOC(=O)C1=C(C)NC(=O)NC1c1cc(Br)c(O)c(OC)c1` (centres unmarked), the “hERG current change (%, negative = inhibition) at 10uM” value came out at -2.71%.

In the case of `Br.CCCCCCCCOC(=O)c1c(CSC(=N)N)n(C)c2cc(Br)c(OC(C)=O)cc12`, the “hERG current change (%, negative = inhibition) at 10uM” value is given as -22.8%.

For `Cc1ccc(-n2cc(CN3CCNC(=O)CC3)c(-c3cccc(C)c3)n2)cc1`, the “hERG current change (%, negative = inhibition) at 10uM” value is given as -0.817%.

Turning to `O=C(Nc1ccc(F)cc1F)N1CCN(C/C=C/c2ccccc2)CC1`, the “hERG current change (%, negative = inhibition) at 10uM” value is -39.9%.

Consider `COc1cccc(C2CC(c3cccc(NS(C)(=O)=O)c3)=NN2C(=O)c2ccccc2)c1OC` (centres unmarked), for which the “hERG current change (%, negative = inhibition) at 10uM” value is -40.5%.

For the molecule `C[C@H]1C(=O)N(C)CCN1Cc1cn(C)nc1-c1ccc(Oc2ccccc2)cc1`, the “hERG current change (%, negative = inhibition) at 10uM” value is -4.92%.

Turning to `COc1ccc2nc(N3CCCC(C(=O)NCCCN4C(C)CCCC4C)C3)sc2c1` (centres unmarked), the “hERG current change (%, negative = inhibition) at 10uM” value is recorded as -34.1%.

For the molecule `CCOc1ccc(OCCC(=O)N2CCN(S(=O)(=O)c3cccc(F)c3)CC2)cc1`, the “hERG current change (%, negative = inhibition) at 10uM” value is given as -62.4%.

As for `O=C(NC1CC2CCCC(C1)N2C(=O)NC1CCCCC1)c1ccc(F)cc1` (centres unmarked), the “hERG current change (%, negative = inhibition) at 10uM” value is on record as 4.98%.

As for `COc1ccc(CCC(=O)Nc2cc(S(=O)(=O)N3CCOCC3)ccc2OC(C)C)cc1`, the “hERG current change (%, negative = inhibition) at 10uM” value is on record as -34.8%.

As for `COc1ccc(/C=C(/NC(=O)c2ccc([N+](=O)[O-])cc2)C(=O)NC(C)(C)C)cc1`, the “hERG current change (%, negative = inhibition) at 10uM” value worked out at -40.8%.

Turning to `Cc1ccc(S(=O)(=O)N2CCOCC2)cc1NC(=O)c1cc([N+](=O)[O-])ccc1N1CCOCC1`, the “hERG current change (%, negative = inhibition) at 10uM” value is -67.7%.

With `Cc1ccc(S(=O)(=O)N2CCN(Cc3ccco3)CC2)c(C)c1`, the “hERG current change (%, negative = inhibition) at 10uM” value worked out at -35.6%.

On to `COc1ccc(N(CC(=O)N/N=C/c2ccccc2OC)S(=O)(=O)c2ccccc2)cc1`, for which the “hERG current change (%, negative = inhibition) at 10uM” value worked out at 19.9%.

For `COc1ccc(S(=O)(=O)NCC(c2ccc3c(c2)OCO3)N2CCOCC2)cc1` (centres unmarked), the “hERG current change (%, negative = inhibition) at 10uM” value is -6.41%.

In the case of `CCOC(=O)N1CCC(N2CCCC(C(=O)c3cc(F)ccc3OC)C2)CC1` (centres unmarked), the “hERG current change (%, negative = inhibition) at 10uM” value is on record as -86.7%.

Regarding `Cl.c1ccc(CCCN2CCN(CCOC(c3ccccc3)c3ccccc3)CC2)cc1`, the “hERG current change (%, negative = inhibition) at 10uM” value is given as -71.8%.

On to `COc1cc(CN(C)CC2CCCN(CCc3cccc(C(F)(F)F)c3)C2)ccc1O` (centres unmarked), for which the “hERG current change (%, negative = inhibition) at 10uM” value is listed as -62.8%.

`Br.O=C(CN1CCSC1=NCc1ccccc1)c1ccccc1`: the “hERG current change (%, negative = inhibition) at 10uM” value is on record as -23.5%.

With `CC(=O)Nc1c(-c2ccccc2)nc2ccc(Cl)cn12`, the “hERG current change (%, negative = inhibition) at 10uM” value is reported as 5.29%.

`NS(=O)(=O)c1cc2c(cc1Cl)NC(C(Cl)Cl)NS2(=O)=O` (centres unmarked): the “hERG current change (%, negative = inhibition) at 10uM” value is reported as 20.2%.

In the case of `COC(=O)c1ccc(C)c(NC(=O)C(CCSC)NC(=O)c2cc(OC)c(OC)c(OC)c2)c1` (centres unmarked), the “hERG current change (%, negative = inhibition) at 10uM” value is reported as 13.6%.

With `O=C(NNc1nc(-c2ccccc2)cs1)c1cccs1`, the “hERG current change (%, negative = inhibition) at 10uM” value is listed as 10.7%.

In the case of `CC(C)C[C@H]1CN=C(Nc2ccccc2)N1CCCC1CCCC1`, the “hERG current change (%, negative = inhibition) at 10uM” value is reported as -65.9%.

`NC(=O)c1cc(-c2csc(-c3cccnc3)n2)ccc1O`: the “hERG current change (%, negative = inhibition) at 10uM” value is on record as 5.27%.

For the molecule `Cl.N=C(N)SCc1ccc(O)c([N+](=O)[O-])c1`, the “hERG current change (%, negative = inhibition) at 10uM” value was determined as -0.169%.

Take `CCCNC(=O)C(Cc1cccc(Cl)c1)NC(=O)c1ccc(C#N)cc1` (centres unmarked): the “hERG current change (%, negative = inhibition) at 10uM” value is -11%.

With `Cc1cccc(OC(C)C(=O)N2CCCN(C)CC2)c1C` (centres unmarked), the “hERG current change (%, negative = inhibition) at 10uM” value is 1.75%.

As for `CCCOc1ccc(CSC(=N)N)cc1C(=O)OC.Cl`, the “hERG current change (%, negative = inhibition) at 10uM” value is -0.181%.

As to `O=C(c1cccc(S(=O)(=O)N2CCCC2)c1)N1CCN(c2ccccc2)CC1`, the “hERG current change (%, negative = inhibition) at 10uM” value is recorded as -13%.

Take `CCOP(=O)(OCC)c1nc(-c2ccccc2)oc1N1CCCCC1`: the “hERG current change (%, negative = inhibition) at 10uM” value is 4.4%.

For `COc1ccc(-n2c(=O)c(CCC(=O)N(C)Cc3ccccc3C)nc3ccccc32)cc1`, the “hERG current change (%, negative = inhibition) at 10uM” value was -50.4%.

As for `Cn1c(=O)n(CC(=O)O)c(=O)c2c1nc1n2CCCN1CCc1ccccc1`, the “hERG current change (%, negative = inhibition) at 10uM” value is listed as 13.6%.

In the case of `O=C(O)Cn1c(=O)cnc2ccccc21`, the “hERG current change (%, negative = inhibition) at 10uM” value is 9.56%.

In the case of `CCC(CC)C(=O)Nc1ccc([N+](=O)[O-])cn1`, the “hERG current change (%, negative = inhibition) at 10uM” value is 10.8%.

For the molecule `Cl.Fc1ccc(Nc2nc(N3CCOCC3)c3ccccc3n2)cc1`, the “hERG current change (%, negative = inhibition) at 10uM” value was found to be -2.91%.

`CCOC(=O)/C(C#N)=N/Nc1ccc(S(=O)(=O)N2CCc3ccccc32)cc1`: the “hERG current change (%, negative = inhibition) at 10uM” value was 2.18%.

Take `Cc1cc(NC(=O)CSc2nnc(COc3ccccc3)n2Cc2ccco2)no1`: the “hERG current change (%, negative = inhibition) at 10uM” value is 2.24%.

Take `COc1ccc(OCC(=O)c2c(O)c3ccccc3oc2=O)cc1`: the “hERG current change (%, negative = inhibition) at 10uM” value is -12.4%.
